In PubChem BioAssay AID720597 (Broad Institute, 2013):
Results with a measured potency or affinity are listed apart. Activity calls are given as the source filed them.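 How the source made its calls: active means fitted half-maximal dose no more than twice the top valid tested dose, for compounds that lower signal; inconclusive means fit invalid, or curve flat with activity between -70 and -30; inactive means potency past limit, curve flat within ±30, or signal increasing.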

Target: NAD-dependent protein deacylase sirtuin-5, mitochondrial (Homo sapiens) (UniProt Q9NXA8)
Sequence (Q9NXA8 whole entry, looked up): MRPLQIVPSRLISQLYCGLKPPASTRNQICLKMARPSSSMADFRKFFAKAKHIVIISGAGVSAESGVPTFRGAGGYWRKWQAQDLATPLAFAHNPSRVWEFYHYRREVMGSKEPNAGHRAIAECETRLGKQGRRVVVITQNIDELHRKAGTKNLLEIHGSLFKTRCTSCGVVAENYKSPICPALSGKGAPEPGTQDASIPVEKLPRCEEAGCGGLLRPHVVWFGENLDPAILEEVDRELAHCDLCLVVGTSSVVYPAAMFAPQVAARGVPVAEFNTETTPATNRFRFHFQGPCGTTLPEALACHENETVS
Experiment: blockers of sirtuin-5 peptide desuccinylation – biochemical, fluorescence imaging, cherry-pick, set 6, dose response (AID 720597);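 further: lower AMC signal can also come from blocking the trypsin step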
Details: Purified SirT5, succinyl-peptide-AMC/trypsin fluorescence; series mostly up to 15 µM

Row | Structure (SMILES) | outcome
1 | C[C@H]1CN([C@@H](C)CO)C(=O)c2cc(NC(=O)Cc3ccccc3)ccc2O[C@H]1CN(C)Cc1ccc(Oc2ccccc2)cc1 | inactive
2 | Cc1noc(C)c1S(=O)(=O)Nc1ccc2c(c1)C(=O)N([C@H](C)CO)C[C@@H](C)[C@@H](CN(C)Cc1ccc(C(F)(F)F)cc1)OCCCC[C@@H](C)O2 | inactive
3 | CCC(=O)N(C)C[C@@H]1Oc2ncc(-c3ccc(F)cc3)cc2C(=O)N([C@@H](C)CO)C[C@@H]1C | inactive
4 | Cc1ccc(S(=O)(=O)Nc2ccc3c(c2)CC(=O)N([C@@H](C)CO)C[C@@H](C)[C@H](CN(C)Cc2ccc(Oc4ccccc4)cc2)O3)cc1 | inactive
5 | CC(C)OC(=O)N(C)C[C@@H]1OCc2cn(nn2)CCCC(=O)N([C@H](C)CO)C[C@H]1C | inactive
6 | COc1ccc(S(=O)(=O)N(C)C[C@@H]2Oc3c(NS(C)(=O)=O)cccc3C(=O)N([C@@H](C)CO)C[C@H]2C)cc1 | inactive
7 | O=C(NCC[C@@H]1CC[C@H](NC(=O)C2CC2)[C@H](CO)O1)c1cc(Cl)cc(Cl)c1 | inactive
8 | COc1ccc(S(=O)(=O)N(C)C[C@H]2OCCCC[C@@H](C)Oc3ccc(NS(=O)(=O)c4ccc(F)cc4)cc3C(=O)N([C@@H](C)CO)C[C@@H]2C)cc1 | inactive
9 | COc1ccccc1C(=O)Nc1ccc2c(c1)C(=O)N(C)[C@H]1CC[C@H](CC(=O)Nc3cccc(C(C)C)c3)O[C@@H]1CO2 | inactive
10 | CC(=O)N(C)C[C@@H]1Oc2ncc(-c3ccccc3C)cc2C(=O)N([C@H](C)CO)C[C@H]1C | inactive
11 | O=C(Nc1cc(F)ccc1F)N1CCCCN2[C@H](CO)[C@H](c3ccc(-c4ccccc4)cc3)[C@H]2C1 | inactive
12 | CN1c2ccc(-c3ccccc3)cc2[C@H]2[C@H](CCN2C(=O)Cc2ccccn2)[C@H]1CO | inactive
13 | C[C@@H]1CCCCO[C@@H](CN(C)C(=O)CCCN(C)C)[C@@H](C)CN([C@H](C)CO)C(=O)c2cc(NS(=O)(=O)c3ccccc3)ccc2O1 | inactive
14 | O=C(CN1CCOCC1)N1CCCCN2[C@H](C1)[C@H](c1ccc(-c3ccccc3)cc1)[C@@H]2CO | inactive
15 | C[C@@H]1CN([C@@H](C)CO)S(=O)(=O)c2ccc(C#CC3CC3)cc2O[C@@H]1CN(C)C(=O)c1cccc(F)c1 | inactive
16 | C[C@@H]1CCCCO[C@H](CN(C)C(=O)Nc2ccc(F)cc2)[C@@H](C)CN([C@H](C)CO)C(=O)c2cc(NC(=O)Nc3ccc(F)cc3)ccc2O1 | inactive
17 | COc1ccc(S(=O)(=O)Nc2ccc3c(c2)C(=O)N([C@H](C)CO)C[C@H](C)[C@H](CN(C)Cc2ccc(C(F)(F)F)cc2)OCCCC[C@@H](C)O3)cc1 | inactive
18 | C[C@@H]1CN([C@@H](C)CO)C(=O)c2cc(NS(=O)(=O)c3ccc(Cl)cc3)ccc2O[C@@H](C)CCCCO[C@@H]1CN(C)C(=O)Nc1ccc(C(F)(F)F)cc1 | inactive
19 | Cc1ccc(S(=O)(=O)N(C)C[C@H]2OCCCC[C@H](C)Oc3ccc(NS(=O)(=O)c4ccccc4)cc3C(=O)N([C@H](C)CO)C[C@H]2C)cc1 | inactive
20 | C[C@@H]1CCCCO[C@H](CN(C)C(=O)Nc2ccc(C(F)(F)F)cc2)[C@H](C)CN([C@H](C)CO)C(=O)c2cc(NS(=O)(=O)c3ccc(Cl)cc3)ccc2O1 | inactive
21 | O=C(O)[C@@H]1[C@@H](CO)[C@@H]2Cn3c(ccc(-c4ccccc4F)c3=O)[C@@H]2N1Cc1ccccc1 | inactive
22 | O=C(NCC[C@H]1CC[C@@H](NC(=O)C2CC2)[C@@H](CO)O1)c1cc(Cl)cc(Cl)c1 | inactive
23 | C[C@@H]1CCCCO[C@H](CN(C)S(=O)(=O)c2ccc(Cl)cc2)[C@H](C)CN([C@@H](C)CO)C(=O)c2cc(NS(=O)(=O)c3ccc(F)cc3)ccc2O1 | inactive
24 | COc1ccc(S(=O)(=O)N(C)C[C@H]2OCCCC[C@H](C)Oc3ccc(NS(=O)(=O)c4ccc(C)cc4)cc3C(=O)N([C@@H](C)CO)C[C@@H]2C)cc1 | inactive
25 | CCC(=O)N1CCCCN2[C@H](CO)[C@H](c3ccc(-c4cccc(C#N)c4)cc3)[C@@H]2C1 | inactive
26 | C[C@@H](O)C#Cc1ccc([C@H]2[C@H](CO)N3CCCCN(CC4CC4)C[C@@H]23)cc1 | inactive
27 | CO[C@@H]1CC[C@@H]2CCN(C)C(=O)C[C@H](c3ccccc3)CN(C)C(=O)c3cccc(C#N)c3OC[C@@H]1O2 | inactive

Row | Structure (SMILES) | outcome
28 | Cc1ccc(NC(=O)C2CC(=O)n3ncnc3N2)cc1 (stereo not drawn) | inactive
29 | C[C@H](CO)N1C[C@H](C)[C@@H](CN(C)Cc2ccncc2)Oc2ncc(C#CCN(C)C)cc2C1=O | inactive
30 | C[C@@H]1CCCCO[C@@H](CN(C)CC2CCCCC2)[C@@H](C)CN([C@@H](C)CO)C(=O)c2cc(NS(=O)(=O)c3ccc(F)cc3)ccc2O1 | inactive
31 | CN(C)Cc1cn(CC[C@@H]2CC[C@H](N)[C@H](CO)O2)nn1 | inactive
32 | C[C@@H]1CN([C@@H](C)CO)C(=O)c2cc(NS(=O)(=O)c3ccc(Cl)cc3)ccc2O[C@@H](C)CCCCO[C@@H]1CN(C)Cc1ccc(C(F)(F)F)cc1 | inactive
33 | COCCNC(=O)c1cc2c(c(-c3cccc(-c4cccc(F)c4)c3)n1)[C@H](CCO)N(S(=O)C(C)(C)C)C2 (stereo partly drawn) | inactive
34 | C[C@H]1CN([C@@H](C)CO)S(=O)(=O)c2ccc(C#CC3CCCC3)cc2O[C@@H]1CN(C)C(=O)Nc1cc(F)ccc1F | inactive
35 | N#C[C@H]1[C@@H](c2ccccc2-c2ccccc2)[C@@H](CO)N1c1ncc(-c2ccccc2)s1 | inactive
36 | C[C@H](CO)N1C[C@H](C)[C@@H](CN(C)Cc2ccc(C(F)(F)F)cc2)OCCCC[C@H](C)Oc2ccc(NS(=O)(=O)c3cccs3)cc2C1=O | inactive
37 | Cc1noc(C)c1NC(=O)Nc1cccc2c1O[C@H](CN(C)Cc1ccc(Oc3ccccc3)cc1)[C@H](C)CN([C@@H](C)CO)C2=O | inactive
38 | Cc1ccc(S(=O)(=O)N(C)C[C@H]2OCCCC[C@@H](C)Oc3ccc(NS(=O)(=O)c4ccc(F)cc4)cc3C(=O)N([C@@H](C)CO)C[C@H]2C)cc1 | inactive
39 | C[C@H](CO)N1C[C@H](C)[C@@H](CN(C)Cc2ccc(Cl)c(Cl)c2)Oc2ccc(NS(=O)(=O)c3ccccc3)cc2CC1=O | inactive
40 | O=C(C[C@@H]1CC[C@H](NS(=O)(=O)c2ccc(F)cc2)[C@H](CO)O1)N1CCN(c2ccccc2)CC1 | inactive
41 | COc1ccc(CN(C)C[C@@H]2Oc3ccc(NC(=O)CCC(F)(F)F)cc3C(=O)N([C@H](C)CO)C[C@H]2C)cc1 | inactive
42 | COc1ccc(S(=O)(=O)N(C)C[C@H]2OCCCC[C@H](C)Oc3ccc(NS(=O)(=O)c4ccc(C)cc4)cc3C(=O)N([C@H](C)CO)C[C@@H]2C)cc1 | inactive
43 | Cc1cc(C)cc(NC(=O)C2CC(=O)n3ncnc3N2)c1 (stereo not drawn) | inactive
44 | C[C@H](CO)N1C[C@H](C)[C@H](CN(C)S(=O)(=O)c2ccc(Cl)cc2)OCc2ccccc2-c2c(n(C)c3ccccc23)C1=O | inactive
45 | CCCc1c(C)nc2ccc(Br)cc2c1SCCC(=O)O | inactive
46 | CN(C)CCCNC(=O)C[C@H]1CC[C@H]2[C@@H](COC[C@H](O)CN2S(=O)(=O)c2ccc(F)cc2)O1 | inactive
47 | CCCN(C[C@H]1[C@H](c2ccccc2)[C@@H](CO)N1C(C)=O)C(=O)NC(C)C | inactive
48 | Cc1ccc(S(=O)(=O)Nc2ccc3c(c2)C(=O)N([C@H](C)CO)C[C@@H](C)[C@@H](CN(C)S(=O)(=O)c2ccccc2)OCCCC[C@@H](C)O3)cc1 | inactive
49 | C[C@H](CO)N1C[C@H](C)[C@H](CN(C)Cc2ccc(C(F)(F)F)cc2)Oc2ccc(NS(C)(=O)=O)cc2C1=O | inactive
50 | COc1cccc(C(=O)Nc2ccc3c(c2)C(=O)N(C)C[C@H](OC)[C@@H](C)CN(CCc2ccccc2)[C@H](C)CO3)c1 | inactive
51 | O=C(NCC[C@H]1CC[C@H](NC(=O)C2CC2)[C@H](CO)O1)c1cc(Cl)cc(Cl)c1 | inactive
52 | COCC(=O)Nc1ccc2c(c1)[C@@H]1C[C@@H](CC(=O)NCc3ccccc3OC)O[C@@H](CO)[C@@H]1O2 | inactive
53 | Cc1ccc(S(=O)(=O)N(C)C[C@H]2OCCCC[C@@H](C)Oc3ccc(NS(=O)(=O)c4ccc(Cl)cc4)cc3C(=O)N([C@@H](C)CO)C[C@@H]2C)cc1 | inactive
